Experimental data published in PubChem BioAssay (NCI).
The panel holds about 83,000 compounds, 20% with a hit somewhere; the sample as a whole holds those more often.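 Note: values are percent growth. 100 is the growth of untreated cells, values between 100 and 0 indicate rising inhibition; between -100 and 0 indicates cell death.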 Unmarked numbers belong to inactive results. Active and inactive are the calls of the source. The calls were made as follows: active = growth percent below 10; inactive = the rest.

Columns and labels:
Experiment in all cases: NCI-60 one-dose screen, 48 h (100 = growth as untreated, 0 = no growth, -100 = all killed)
Details in all cases: 10 µM unless noted
[1] = system: SR leukemia
[2] = system: RPMI-8226 leukemia
[3] = system: OVCAR-8 ovarian
[4] = system: OVCAR-5 ovarian
[5] = system: OVCAR-4 ovarian
[6] = system: SK-OV-3 ovarian
[7] = system: IGROV1 ovarian
[8] = system: OVCAR-3 ovarian
[9] = system: HS 578T breast
[10] = system: NCI/ADR-RES ovarian

| Compound | growth [1] | growth [2] | growth [3] | growth [4] | growth [5] | growth [6] | growth [7] | growth [8] | growth [9] | growth [10] |
| --- | --- | --- | --- | --- | --- | --- | --- | --- | --- | --- |
| CC1(C)[C@@H](O)CC[C@]2(C)[C@H]3CC[C@@H]4[C@H]5[C@H](C(=O)/C=C\c6ccccn6)CC[C@]5(O)CC[C@@]4(C)[C@]3(C)CC[C@@H]12 | -17.6% (active) | -19.2% (active) | 39.5% | 48.4% | 32.9% | 89.8% | 34.5% | 25.4% | 39.2% | 26.4% |
| C=C1CC[C@@H]2[C@]3(C)COC(c4ccccc4)O[C@@H]3CC[C@@]2(C)[C@@H]1C/C=C1/C(=O)OC[C@H]1O (stereo not given in full) | 36.9% | 28.2% | 56.6% | 105% | 83.4% | 119% | 89.3% | 63.8% | 101% | 57% |
| COc1ccccc1C(=O)Nc1cccc2c1C(=O)C(=O)C=C2 | 58.2% | 88.3% | 102% | 114% | 74.8% | 114% | 79.2% | 13.1% | 102% | 113% |
| CC1(C)CC[C@]2(C(=O)O)CC[C@]3(C)C(=CC[C@@H]4[C@@]5(C)CC/C(=N\OCCC#N)C(C)(C)[C@@H]5CC[C@]43C)[C@@H]2C1 | 103% | 97.5% | 109% | 103% | 82.6% | 110% | 85.7% | 110% | 107% | 116% |
| Cc1ccc(NC(=O)c2ccc(CN3CCN(C)CC3)cc2)cc1Oc1ccc(-c2[nH]nc3ncnc(N)c23)cc1 | 80.2% | 75.5% | 99.5% | 101% | 99.1% | 93.7% | 90% | 88.4% | 82.8% | 100% |
| CCO/C=N/C1=C(C#N)C(c2ccc(OC)cc2)c2sc3c(C)cccc3c2O1 (stereo not given) | 17.9% | 0.107% (active) | 29.3% | 34.4% | 85.3% | 50.3% | 27.1% | 7.72% (active) | 16.6% | 10.9% |
| O=C(CCn1cc[n+](CC(=O)c2ccc(-c3ccccc3)cc2)c1)Nc1cccc2cccnc12 | 79.8% | 34% | 82.4% | 91.7% | 24.6% | 74.6% | 36.4% | 51.9% | 71.3% | 99.7% |
| COc1cc(-c2nn(C(C)(C)C)cc2-c2ccnc(NCCCNS(=O)(=O)c3ccc(C)cc3)n2)ccc1Cl | 51.3% | 88.9% | 89.8% | 88.1% | 56.3% | 106% | 62.8% | 95.5% | 76.6% | 89.8% |
| COc1ccc(-c2cc(-c3ccc(Cl)cc3)c(C#N)c(=O)n2Cc2ccc(C(=O)O)cc2)cc1 | 28.9% | 79.9% | 99% | 105% | 88.6% | 114% | 96.9% | 6.02% (active) | 31.9% | 83.6% |
| COc1ccccc1-n1cc(C#N)c(N)c1C(=O)c1ccc(C)cc1 | 49.4% | 99.7% | 95% | 103% | 103% | 93.5% | 84.6% | 94.6% | 85.6% | 60.2% |
| Cn1ccnc1C(=O)/C=C/c1ccc(CNC(=O)c2ccc(F)cc2)cc1 | 8.69% (active) | 13% | 47.1% | 17.4% | 42% | 77.8% | 23.1% | 15.1% | 40.4% | 18.9% |
| COc1cc(/C=N/NC(=O)c2cn(C3CC3)c3c(OC)c(N4CC5CCCNC5C4)c(F)cc3c2=O)ccc1O (stereo not given) | -13.4% (active) | -25% (active) | 74.2% | 38.4% | -52.8% (active) | 119% | 16.4% | -73% (active) | 107% | 98.5% |
| CNC(=O)c1cc(-c2ccc(NC(=S)Nc3cc(C(F)(F)F)cc(C(F)(F)F)c3)cc2)nc2cccnc12 | 71.8% | 93.7% | 100% | 102% | 75.3% | 102% | 75.9% | 106% | 93.9% | 105% |
| Cc1ccc(-n2cc(/C=C/C(=O)c3ccc(O)cc3)c(-c3ccc(S(C)(=O)=O)cc3)n2)cc1 | 55.1% | 47.9% | 87.5% | 95.7% | 98.7% | 94.9% | 47.7% | 22.7% | 96.2% | 33.6% |
| Cc1cc(S(=O)(=O)N(C)C)cc(NCC(=O)NC(=O)NCC(C)C)c1C | 91% | 97.4% | 104% | 87.8% | 76.4% | 112% | 77.2% | 112% | 103% | 114% |
| Cc1ccc(-n2cc(/C=N/NC(=O)c3ccncc3)c(-c3ccc(S(C)(=O)=O)cc3)n2)cc1 | 63.5% | 96.5% | 98.7% | 103% | 102% | 96.1% | 77.8% | 82.3% | 90.3% | 51.7% |
| Nn1c(N/N=C/c2nc3ccccc3s2)n[nH]c1=S | 108% | 105% | 107% | 103% | 85.8% | 118% | 82.2% | 118% | 110% | 118% |
| CC(=O)c1cc(C(=O)c2ccc(Br)cc2)n2cc(C)cc(C)c12 | 77.1% | 62.9% | 98.9% | 89.8% | 93.4% | 94.9% | 85.6% | 112% | 95.9% | 86.3% |
| O=C(c1ccc(O)cc1)[C@@H]1CN[C@@]2(C(=O)Nc3ccccc32)[C@H]1c1ccc(F)cc1 | 87.5% | 95.4% | 99.2% | 104% | 102% | 115% | 95.3% | 117% | 110% | 99.2% |
| CCO/C=N/C1=C(C#N)C(c2ccc(Cl)cc2)c2sc3c(C)cccc3c2O1 (stereo not given) | 12.2% | 7.03% (active) | 28% | 27.9% | 64.3% | 59.4% | 26.6% | -30.6% (active) | 18.9% | 11.7% |
| COc1ccc(N2CCN(C3=C(Cl)C(=O)C(C)=C(C)C3=O)CC2)cc1 | 78.6% | 89.4% | 100% | 110% | 99.7% | 96.7% | 103% | 113% | 103% | 101% |
| O=S(=O)(NCCNc1nccc(-n2cnc3ccccc32)n1)c1ccc(C(F)(F)F)cc1 | 35.5% | 44.9% | 63.5% | 86.2% | 28.4% | 62.2% | 66.4% | 72.9% | 42.9% | 55.9% |
| CCCCCCCn1cc2c(N[C@H](C)c3ccccc3)ncnc2n1 | 99.5% | 100% | 103% | 104% | 100% | 117% | 89.9% | 103% | 91.2% | 102% |
| CCO/C=N/C1=C(C#N)C(c2ccc(F)cc2)c2sc3c(CC)cccc3c2O1 (stereo not given) | 6.82% (active) | 4.25% (active) | 27.2% | 29.2% | 60.4% | 64.4% | 23.5% | -17.4% (active) | 32.5% | 9.33% (active) |
| CC(C)C[C@@H]1N[C@@]2(C(=O)Nc3ccccc32)[C@@H](c2ccc(F)cc2)[C@@H]1C(=O)c1ccc(O)cc1 | 73.5% | 91.2% | 97.1% | 95.6% | 89.6% | 108% | 53.4% | 96.9% | 84.5% | 94.1% |
| O=C(CN1CCN(c2cc(=O)n(-c3ccccc3)c3ccccc23)CC1)Nc1cccc(C(F)(F)F)c1 | 67.3% | 47% | 70.6% | 91.8% | 19.9% | 77.3% | 60.7% | 69.8% | 76.3% | 64.7% |
